# High-throughput results: PubChem, several laboratories
# Hits are enriched below; roughly 5% of the tested compounds scored in any of these assays.
# EBI2 antag – EBI2 receptor antagonists, beta-arrestin recruitment, primary screen, cell-based, luminescence, 7a,25-OHC stimulation, uHTS. G-protein coupled receptor 183 (Homo sapiens), P32249. 7a,25-OHC stimulated. inhibition, % at 5 µM. 360,000 tested, 0.81% active. AID 651636, 2012; in the data active = inhibition above about 38%;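 also: enzyme fragment complementation signal reports receptor beta-arrestin coupling in cells; 0% = agonist plus DMSO wells and 100% = wells without agonist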
# AHR activator – AHR activators, primary screen, cell-based, luminescence, luciferase reporter, human | activation, % at 5 µM | 320,000 tested, 2.5% active | AID 2796, 2010 | Aryl hydrocarbon receptor (Homo sapiens), P35869 | AHR-responsive luciferase reporter cells; in the data active = activation above about 47%;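 also: 0% = vehicle wells and 100% = reference agonist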
# SENP7 inh – SENP7 protease inhibitors, primary screen, biochemical, luminescence, uHTS; inhibition, % at 5 µM; AID 434973, 2010; 330,000 tested, 1.5% active; Sentrin-specific protease 7 (Homo sapiens), Q9BQF6; recombinant SENP7, Z-RLRGG-aminoluciferin luminescence, 40 min;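 active = inhibition above about 50% at the single test dose, limit read from the data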;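 also: plate controls were DMSO with enzyme for no effect and no enzyme buffer wells for full effect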
# SENP6 inh – SENP6 protease inhibitors, primary screen, biochemical, luminescence, uHTS | Sentrin-specific protease 6 (Homo sapiens), Q9GZR1 | Recombinant SENP6 catalytic domain, aminoluciferin luminescence | inhibition, % at 10 µM | 330,000 tested, 1.8% active;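 active = inhibition above about 50% at the single tested dose, limit read from the data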;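 also: plate controls were DMSO wells with enzyme for no effect and DMSO wells lacking enzyme for full effect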
# SENP8 block-1 – SENP8 protease inhibitors, primary screen, biochemical, luminescence. purified SENP8, Z-RLRGG-aminoluciferin cleavage. inhibition, % at 10 µM. 330,000 tested, 1.2% active; in the data active = inhibition above about 50%
# SENP8 block-2 – human SENP8 protease inhibitors, primary screen, biochemical, fluorescence, Nedd8 protein substrate, uHTS | 360,000 tested, 0.64% active | Sentrin-specific protease 8 (Homo sapiens), Q96LD8 | recombinant SENP8 | AID 602440, 2012 | inhibition, % at 20 µM; in the data active = inhibition mostly above about 40%, no sharp cut-off; inactive = mostly below about 27%
# SENP8 conf – human SENP8 protease inhibitors, confirmation, biochemical, Nedd8 protein substrate, single concentration; shares compounds with SENP8 block-2; purified SENP8, Nedd8-AMC/pro-Nedd8 cleavage fluorescence, 30 min; inhibition, % at 25 µM; 1,400 tested, 15% active; in the data active = inhibition mostly above about 39%, no sharp cut-off; inactive = mostly below about 34%
# * hit, by the source's call; . = no result given.
SMILES,EBI2 antag,AHR activator,SENP7 inh,SENP6 inh,SENP8 block-1,SENP8 block-2,SENP8 conf
CCN(CC)S(=O)(=O)c1ccc(N2CCOCC2)c(NC(=O)C(=O)c2c(-c3ccccc3)cc3ccccn23)c1,13.1,-1.3,6.4,7.4,3.3,75.0*,20.6
CC1(C(=O)NS(=O)(=O)c2ccc(Cl)s2)CCN1C(=O)Cc1ccc(Cl)cc1Cl (stereo unspecified),1.9,.,.,.,.,3.4,.
CC(=O)c1sc(Nc2ccccc2)nc1C,-9.7,.,.,.,.,-352.2,.
CCOC(=O)C(=CNNc1ccccc1)C(=O)OCC,1.4,-0.6,4.0,-9.7,-0.4,44.9*,20.2
O=C(OCc1ccc(Cl)c(Cl)c1)c1cnccn1,6.5,-1.7,0.7,9.1,-17.4,44.7*,-9.0
COc1ccc(N2CC(C(=O)N[C@@H](C)C(=O)N[C@H](CO)c3ccccc3)CC2=O)cc1 (stereo partly specified),4.7,-0.6,0.9,-8.9,0.6,53.1*,13.1
COc1ccccc1-c1nn2c(-c3ccco3)nnc2s1,3.1,-2.1,1.8,6.3,3.2,-36.8,.
COc1ccc(-c2cc(C#N)nc(NN)n2)cc1,13.1,46.4,-0.8,-26.9,-5.7,-32.0,.
CC1(C)CC(=O)c2c(O)cc(OCC(=O)Nc3ccc(S(N)(=O)=O)cc3)cc2O1,3.2,-0.7,-0.6,-13.8,9.7,57.2*,12.6
Cc1ccc(S(=O)(=O)N2[C@@H](c3ccccc3F)C(C(=O)O)=CC[C@H]2c2ccc3c(c2)OCO3)cc1,10.9,-4.2,-13.1,-18.0,-10.0,5.8,.
C=C(C)Cn1c(NCCOC)nc2c1c(=O)[nH]c(=O)n2C,-8.9,1.9,-0.2,-3.4,-5.9,40.5*,8.9
CC1=NN(c2ccc(Cl)c(C(=O)O)c2)C(=O)C1,-18.5,3.2,16.9,10.6,3.2,70.3*,16.6
COC(=O)CCCC1=CC2=C(c3ccccc3)C(=O)C(C)(OC(=O)C3CCCC3)C(=O)C2=CN1CCCCO (stereo unspecified),-8.0,1.2,6.5,5.1,-1.5,47.7*,66.5*
COc1cccc(C2c3[nH]c4ccccc4c3C[C@H]3C(=O)N(c4ccccc4C(=O)NCCCN4CCOCC4)C(=O)N23)c1 (stereo partly specified),2.9,8.1,-6.9,2.0,-11.1,51.1*,13.5
Cc1c(/C=C/C(=O)c2cccs2)cnn1C,-6.4,-7.6,-5.0,-20.5,-14.3,-77.0,.
COc1cccc(NC(=S)NN=C2CCC(C(C)(C)C)CC2)c1 (stereo unspecified),4.8,0.0,-9.8,6.7,-4.3,47.2*,10.3
CC(C)(C)c1cc(=O)n(-c2ccccc2)[nH]1,-8.0,0.7,.,.,.,86.7*,27.0
COc1ccc(CN2CCOCC2)cc1OC,-1.6,1.4,-3.8,-13.9,-5.6,27.6,.
Cc1nc2ccccc2n1/N=C/c1ccc([N+](=O)[O-])o1,-5.9,36.5,2.3,19.0,14.3,41.9*,47.2*
Cc1cc(C)cc(OCCNC(=O)CCc2ccccc2)c1,-13.2,1.6,7.6,15.4,9.0,7.9,.
O=C1CCC(C(=O)O)N1 (stereo unspecified),-12.1,0.1,-1.7,-16.2,3.1,52.2*,16.6
O=[N+]([O-])c1ccc(Cl)cc1Sc1cccc2cccnc12,5.1,11.1,-5.6,-21.5,0.1,41.9*,-0.4
Nc1cccc2nsnc12,9.2,0.2,23.5,40.1,11.4,48.5*,12.6
